Source: article PMC4552634, “A New Set of Chemical Starting Points with Plasmodium falciparum Transmission-Blocking Potential for Antimalarial Drug Discovery” (PLoS ONE, 2015)
Where two headings read alike, the source gives them in different places. Out of some 13,000 compounds screened, about 3,200 (25%) showed an effect of 50% or more. This is one part of the list.

System: P. falciparum stage V gametocytes
Set-up: BacTiter-Glo ATP luminescence viability of purified stage V gametocytes in 384-well plates, per cent inhibition versus DMSO
Settings: 48 h, 5 µM, inhibitor

Structure (SMILES)	% Inhibition [%]	% Inhibition (% Inhibition) [%]
CC(=O)C1(c2ccccc2)CCN(CCC2(c3ccc(Cl)c(Cl)c3)CN(C(=O)C3CCCCC3)CCO2)CC1 (stereo not drawn) [TCMDC-135326]	-73.48	–
NCc1ccc(-c2cccc(CNC3CCN(Cc4ccccc4)CC3)c2)cc1 [TCMDC-140478]	84.33	–
O=C1COC2(CN1C1CCN(Cc3ccc(O)cc3Cl)C1)c1ccccc1-c1ccccc12 (stereo not drawn) [TCMDC-136341]	24.28	–
COc1ccc2nc(C)cc(NN=Cc3ccccc3[N+](=O)[O-])c2c1 [TCMDC-142087]	48.43	–
O=C(Nc1cccc(CN2CCCN(Cc3ccc(O)cc3)CC2)c1)c1cc2ccccc2o1 [TCMDC-141859]	49.98	–
COC(=O)c1ccc2nc(-c3ccc(C(=O)NC4CCN(Cc5ccccc5)CC4)s3)[nH]c2c1 [TCMDC-140426]	-65.59	–
O=C1C(c2ccccc2)=C(Nc2ccc([N+](=O)[O-])cc2)c2ccccc21 [TCMDC-125490]	10.18	–
CCC(C)(C)c1ccc(OCC(O)CN2CCCCC2)c(C(C)(C)CC)c1 (stereo not drawn) [TCMDC-123833]	2.758	–
COc1ccc(Oc2ccc(-c3c(C)[nH]c(C)cc3=O)cc2)cc1 [TCMDC-137401]	68.99	–
FC(F)(F)COc1ccc2ccccc2c1CNCCCCCCNCc1c(OCC(F)(F)F)ccc2ccccc12 [TCMDC-137816]	113.4	–
CC[C@H](C)CNC(=O)c1cccc(-c2ccc(CN3CCC(N4CCCC4)CC3)cc2)n1 [TCMDC-134249]	57.67	–
Cn1nc(-c2ccc(S(=O)(=O)NC3CCC(CN4CCC(c5c[nH]c6ccccc56)CC4)CC3)s2)cc1C(F)(F)F (stereo not drawn) [TCMDC-140166]	–	62.77
COc1cc2ncnc(Nc3ccc(OCc4ccccc4)c(OCc4ccccc4)c3)c2cc1OC [TCMDC-131922]	-20.12	–
COc1ccc(C[C@H](N)C(=O)N[C@H]2[C@@H](O)[C@H](n3cnc4c(N(C)C)ncnc43)O[C@@H]2CO)cc1 [TCMDC-123927]	–	96.23
CC(C)CNCc1cccc(-c2cccc(CN(C(=O)NC3CCCCC3)C3CCN(Cc4ccccc4)CC3)c2)c1 [TCMDC-140627]	95.46	–
NC1CCN(c2nc(NCCc3ccc(O)cc3)nc(NCc3ccccc3-c3ccccc3)n2)CC1 [TCMDC-133441]	29.52	–
CC1CCCCC1N(C)C1CCN(CCCNC(=O)C=Cc2ccc(Cl)cc2Cl)CC1 (stereo not drawn) [TCMDC-124444]	93.47	–
O=C(Nc1ccc(Cl)cc1)c1ccc(CN2CCCN(CC3CCCCC3)CC2)cc1 [TCMDC-136400]	-37.54	–
Cc1cc(NC2CCN(CC3CCCCC3)CC2)nc(Nc2ccccc2Cl)n1 [TCMDC-137017]	-7.805	–
NCC1CCCN1Cc1cccc(-c2ccc(-c3nc4ccccc4[nH]3)s2)c1.O=C(O)C(F)(F)F (stereo not drawn) [TCMDC-132987]	77.53	–
CC(c1cccc(Nc2nccc(-c3c(-c4cccc(NC(=O)c5c(F)cccc5F)c4)nn4ncccc34)n2)c1)S(C)(=O)=O (stereo not drawn) [TCMDC-135696]	-68.26	–
O=C(Nc1ccccc1C(F)(F)F)NC1CCC(CN2CCC(c3c[nH]c4ccccc34)CC2)CC1 (stereo not drawn) [TCMDC-140177]	–	-23.5
Cc1cc(NC(=O)CCCN2CCN(c3cccc(Cl)c3Cl)CC2)ccc1N1CCN(C(C)C)CC1 [TCMDC-136696]	-18.49	–
COc1ccc(-c2cccc(NC(=O)c3cccc(C#N)c3)c2)cc1CN(C)CCO [TCMDC-132625]	94.55	–
CC(C)(C)c1ccc(CN2CCC(NC(=O)c3ccc(-c4ccccc4F)s3)CC2)cc1 [TCMDC-134349]	3.235	–

Structure (SMILES)	% Inhibition [%]	% Inhibition (% Inhibition) [%]
CN1CCC(C(=O)Nc2ccc(-c3ccc(-c4nc5ccccc5[nH]4)cc3)cc2)CC1 [TCMDC-132187]	59.64	–
O=S(=O)(c1cc(Cl)c(Cl)cc1Cl)N1CCCCC(c2ccc(C(F)(F)F)cc2)=N1 [TCMDC-134542]	-0.152	–
O=S(=O)(NCCN1CCCC1)c1ccc(-c2cccc(CNC3Cc4ccccc4C3)c2)cc1F [TCMDC-132221]	86.87	–
O=C(Nc1cccc(CN2CCCN(Cc3ccc(O)cc3)CC2)c1)c1ccc(Cl)c(Cl)c1 [TCMDC-141834]	-18.14	–
CO/C(=C\C=C\c1cc2cc(Cl)c(Cl)cc2[nH]1)C(=O)NCCCN1CCN(C2CCCCC2)CC1 [TCMDC-139296]	-42.38	–
COc1ccc(CN(C)CCCCc2ccc(NC(=O)COc3cccc4sc5ccccc5c(=O)c34)cc2)cc1OC [TCMDC-131960]	103.7	–
Cc1cc(NC(=O)[C@H](CC2CCCCC2)Nc2ccc(C#N)c3ccccc23)ccc1F [TCMDC-136627]	3.721	–
Cc1cc(C(F)(F)F)cc(-n2ncc(-c3ccc(C(=O)NCc4ccccc4N)cc3)c2N)n1 [TCMDC-136658]	-13.23	–
Cc1nc(N)nc(N)c1CCCOc1cccc(Cl)c1 [TCMDC-138067]	-4.32	–
COc1cccc(CNC(=O)[C@H]2CNCCN2C(=O)CCCc2ccccc2)c1 [TCMDC-141271]	37.6	–
Cc1cccc2nc(-c3ccc(-c4ccc(NC(=O)Nc5cccc(C#N)c5)cc4)s3)[nH]c12 [TCMDC-133189]	17.89	–
O=C1OC2(CN1CC1CCN(Cc3ccc(O)c(Cl)c3)CC1)c1ccccc1-c1ccccc12 [TCMDC-136071]	20.11	–
COc1cc(F)c2ncc(Cl)c([C@H](O)CN3CCC(NCc4ccc5c(n4)NC(=O)CO5)CC3)c2c1 [TCMDC-135487]	8.334	–
COc1ccc(C[C@H](N)C(=O)N[C@H]2[C@@H](O)[C@H](n3cnc4c(N(C)C)ncnc43)O[C@@H]2CO)cc1 [TCMDC-123493]	–	123.8
O=C(Nc1ccccc1C(F)(F)F)NC1CCC(CN2CCC(c3c[nH]c4ccccc34)CC2)CC1 (stereo not drawn) [TCMDC-140197]	–	5.962
Cc1ccc(Nc2nc(N/N=C/c3cccc(O)c3)nc(Nc3ccc([N+](=O)[O-])cc3)n2)cc1C [TCMDC-124125]	-28.14	–
COC(=O)Cn1c(C2CCN(CC3CCC(NC(=O)/C=C/c4ccc(Cl)c(Cl)c4)CC3)CC2)nc2ccccc21 (stereo not drawn) [TCMDC-140297]	-20.25	–
COc1nc2c(N3CCN(CCNCc4ccc5c(n4)NC(=O)CS5)CC3)ccnc2cc1F [TCMDC-135193]	-2.167	–
O=C(Cc1cccc(O)c1)Nc1ccc(-c2cccc(-c3nc4ccc(C(F)(F)F)cc4[nH]3)c2)cc1 [TCMDC-132176]	0.6072	–
Cn1nc(-c2ccc(S(=O)(=O)NC3CCC(CN4CCC(c5c[nH]c6ccccc56)CC4)CC3)s2)cc1C(F)(F)F (stereo not drawn) [TCMDC-140174]	–	96.23
CCCC(C)NC(=O)[C@H](Cc1ccccc1)NC(=O)c1ccc(O)c(-c2ccc(OC)cc2)c1 (stereo partly drawn) [TCMDC-140800]	19.41	–
CCC[C@@H]([C@@H](Cc1ccc(C)s1)C(=O)N[C@@H](CNC(C)=O)C(=O)Nc1nccs1)N(O)C=O [TCMDC-138137]	-97.54	–
O=C(Nc1ccccc1)N1CCOC(CCN2CCC(F)(F)CC2)(c2ccc(Cl)c(Cl)c2)C1 (stereo not drawn) [TCMDC-135565]	-12.88	–
Cn1c2ccccc2c2c3ccccc3c(CNC(CO)(CO)CO)cc21 [TCMDC-137747]	1.595	–
O=C(NC1CCCCN(Cc2ccccc2O)C1)c1cccc(Cl)c1 (stereo not drawn) [TCMDC-141745]	70.72	–

Structure (SMILES)	% Inhibition [%]	% Inhibition (% Inhibition) [%]
O=C(NC1CC1)c1cnc(N2CCN(Cc3ccc(Cl)cc3)CC2)c(Cl)c1 [TCMDC-134601]	8.945	–
COc1cccc(-c2ccc(C(=O)NC3CCN(Cc4ccc(N(C)C)cc4)CC3)s2)c1 [TCMDC-134330]	105	–
CC(C)COc1ccc(Cl)cc1Cc1nc(-c2nc3ccc(CN4CCCCC4)cc3[nH]2)co1 [TCMDC-136811]	-22.76	–
Cc1ccc(C2=NNC3(S2)C(=O)Nc2ccc(C)cc23)cc1 (stereo not drawn) [TCMDC-123866]	44.96	–
O=C(COc1cccc([N+](=O)[O-])c1)Nc1ccc(-c2nc3ccccc3[nH]2)cc1 [TCMDC-123683]	43.84	–
O=C(/C=C/c1ccc(Cl)c(Cl)c1)N1CCC(CCN2CCC(c3c[nH]c4cnccc34)CC2)CC1 [TCMDC-140136]	111.3	–
CC(C)(C)c1nn(-c2ccccc2)c2[nH]c(=O)c(CNC3CCCC3)cc12 [TCMDC-136483]	5.874	–
CCCCn1c(C(C)Oc2ccc(Cl)cc2Cl)nc2cc(S(N)(=O)=O)ccc21 (stereo not drawn) [TCMDC-125564]	8.97	–
CCc1ccc(-c2cnc(N)c3cc(-c4ccnc(N)n4)ccc23)cc1 [TCMDC-134546]	12.63	–
CCCCCC(C)C(C)c1cc(O)c2c(c1)OC(C)(C)C=C2c1cc[n+]([O-])cc1 (stereo not drawn) [TCMDC-131349]	-5.463	–
CC(=O)Nc1ccc(OCCCCN(Cc2ccccc2C(F)(F)F)c2ccc(C(F)(F)F)c(C#N)c2)c(Cl)c1 [TCMDC-133358]	47.4	–
COc1ccc2nccc([C@@H](O)CN3CCC(NC(=O)c4cc5cccnc5[nH]4)CC3)c2c1 [TCMDC-140768]	6.193	–
O=C(NCCN1CCCC1)c1cccc(-c2ccc(-c3nc4ccc(F)cc4[nH]3)s2)c1 [TCMDC-132318]	15.45	–
OC1CCCN(Cc2cccc(-c3ccc(-c4nc5ccccc5[nH]4)cc3)c2)C1 (stereo not drawn) [TCMDC-133817]	-22.44	–
CC1(C)N=C(N)N=C(N)N1OCCCc1cc(Cl)c(Cl)cc1Cl [TCMDC-131696]	1.916	–
CS(=O)(=O)c1ccc(CCNCc2ccc(-c3ccc(CN(C(=O)C4CCCC4)C4CCN(Cc5ccccc5)CC4)cc3)nc2)cc1 [TCMDC-141511]	48.38	–
O=C(Nc1ccc(Cl)cc1)Nc1cccc(-c2cccc(-c3nc4ccc(C(F)(F)F)cc4[nH]3)c2)c1 [TCMDC-133180]	-47.4	–
Cc1ccc(C)c(Cn2c(N3CCC(C(=O)NCc4cccs4)CC3)nc3ccccc32)c1 [TCMDC-124399]	-1.754	–
OCC1CCN(Cc2ccc(-c3ccc(-c4nc5ccc(C(F)(F)F)cc5[nH]4)cc3)cc2)CC1 [TCMDC-133124]	-13.18	–
Cl.Oc1ccc(C2CNCCc3c2cc(O)c(OCc2ccccc2)c3Cl)cc1 (stereo not drawn) [TCMDC-141979]	17.32	–
CC(=O)c1ccc2cc(C(=O)NC3CCC(CCN4CCc5ccc(-c6noc(C)n6)cc5CC4)CC3)[nH]c2c1 (stereo not drawn) [TCMDC-140072]	-66.89	–
COc1cc2c(cc1C(F)(F)F)N(C(=O)Nc1cc(-c3ccncc3)cc(-c3cccnc3)c1)CC2 [TCMDC-139040]	-15.72	–
Cc1cc(N[C@@H](Cc2ccccc2)C(=O)NCCCOC(C)C)nc(NCCc2ccc(F)cc2)n1 [TCMDC-134866]	73.24	–
COc1cc2nc(C)nc(Nc3ccc4c(ccn4Cc4ccccc4)c3)c2cc1OC [TCMDC-131924]	19.01	–
CC(C)CNCc1ccc(OCc2cccc(COc3ccc(CNCC(C)C)cc3I)c2)c(I)c1 [TCMDC-137260]	108.7	–
